Laboratory results from PubChem BioAssay (EPA / NIEHS).
“And” between values parts separate entries of the source, which are not always exact repeats. Equal entries are not always repeated. Some structures have more than one record in an assay (separate samples or runs), and their calls can disagree. The source made the active and inactive calls. How the source made its calls: active means hit-call score of the fitted dose curve at least 0.9, where 1 is the maximum; inactive means score below 0.9.

Legend:
[1] = read-out: Transforming growth factor beta 1 (TGFb1), TGFB1 (gene 7040); assay: BSK_KF3CT_TGFb1: BioMAP Diversity Plus: KF3CT Assay for Transforming growth factor beta 1 (TGFb1) Biomarker Activity (AID 2283072); conditions: primary human keratinocytes with fibroblasts; actives raise or lower the signal
Procedure, shortened: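 ELISA quantifies TGF-b1 at 24 h post-dose in a primary human skin co-culture of keratinocytes and fibroblasts, with gain or loss judged against DMSO. Parallel SRB total-protein staining flags overt cytotoxicity.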

[2] = read-out: C-C motif chemokine 2 (Homo sapiens) (UniProt P13500); assay: BSK_KF3CT_MCP1: BioMAP Diversity Plus: KF3CT Assay for Monocyte Chemoattractant Protein 1 (MCP1/CCL2) Biomarker Activity (AID 2283073); conditions: primary human keratinocytes with fibroblasts; actives raise or lower the signal
Procedure, shortened: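 Human keratinocyte–foreskin fibroblast co-culture; MCP-1 measured by ELISA 24 h after dosing. Bidirectional fit vs DMSO; cytotoxicity tracked by SRB total protein in parallel cultures.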

[3] = read-out: Matrix Metallopeptidase 9 (MMP9), MMP9 (gene 4318); assay: BSK_KF3CT_MMP9: BioMAP Diversity Plus: KF3CT Assay for Matrix Metallopeptidase 9 (MMP9) Biomarker Activity (AID 2283074); conditions: primary human keratinocytes with fibroblasts; actives raise or lower the signal;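 on AC50: MMP9 protein level quantified by ELISA in the co-culture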
Procedure, shortened: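 Values come from bidirectional fitting relative to DMSO of MMP-9 levels, which were measured by ELISA. Measurements were taken 24 h after chemical dosing of a keratinocyte and foreskin fibroblast co-culture.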

[4] = read-out: urokinase plasminogen activator (uPA), PLAU (gene 5328); assay: BSK_KF3CT_uPA: BioMAP Diversity Plus: KF3CT Assay for urokinase plasminogen activator (uPA) Biomarker Activity (AID 2283075); conditions: primary human keratinocytes with fibroblasts; actives raise or lower the signal
Procedure, shortened: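 Values derive from bidirectional fitting against DMSO controls. Keratinocyte/foreskin fibroblast co-cultures received chemical; 24 h later uPA was detected by ELISA, with SRB total-protein staining in parallel wells for overt cytotoxicity.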

[5] = read-out: CD40, CD40 (gene 958); assay: BSK_LPS_CD40: BioMAP Diversity Plus: LPS Assay for CD40 Biomarker Activity (AID 2283076); conditions: primary human HUVEC with PBMC; actives raise or lower the signal
Procedure, shortened: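 HUVEC plus PBMC co-culture stimulated with LPS; CD40 quantified by ELISA 24 h after compound dosing. Fitting was bidirectional relative to DMSO. SRB staining of parallel cultures flagged overt cytotoxicity.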

[6] = read-out: E-selectin (Homo sapiens) (UniProt P16581); assay: BSK_LPS_Eselectin: BioMAP Diversity Plus: LPS Assay for Eselectin Biomarker Activity (AID 2283077); conditions: primary human HUVEC with PBMC; actives raise or lower the signal
Procedure, shortened: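 Human umbilical vein endothelial cells co-cultured with PBMC under LPS stimulation; cell-surface E-selectin measured by ELISA 24 h after dosing. Change in either direction versus DMSO, with SRB total-protein staining in parallel cultures for cytotoxicity.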

[7] = BSK_LPS_SRB: Viability Assessment in the BioMAP Diversity Plus: LPS Assay (AID 2283079); conditions: primary human HUVEC with PBMC;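 further: total protein by sulforhodamine B absorbance as a cytotoxicity measure; measured one day after compound addition; fitted in both directions against DMSO so loss or gain of signal counts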
Procedure, shortened: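 Co-culture of human umbilical vein endothelial cells and PBMC, read 24 h after dosing. Total protein by 0.1% SRB staining after 10% TCA fixation, absorbance at 560 nm; bidirectional fit against DMSO.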

[8] = read-out: Macrophage colony-stimulating factor (MCSF), CSF1 (gene 1435); assay: BSK_LPS_MCSF: BioMAP Diversity Plus: LPS Assay for Macrophage colony-stimulating factor (MCSF) Biomarker Activity (AID 2283083); conditions: primary human HUVEC with PBMC; actives raise or lower the signal
Procedure, shortened: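 HUVEC–PBMC co-culture, M-CSF measured by ELISA 24 h after chemical dosing. Fitted in both directions relative to DMSO as negative control; overt cytotoxicity assessed by SRB total-protein staining in parallel cultures.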

[9] = read-out: Tissue Factor, F3 (gene 2152); assay: BSK_LPS_TissueFactor: BioMAP Diversity Plus: LPS Assay for Tissue Factor Biomarker Activity (AID 2283084); conditions: primary human HUVEC with PBMC; actives raise or lower the signal
Procedure, shortened: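 Human umbilical vein endothelial cells co-cultured with PBMC were dosed with compound. Cell-surface CD142 was measured by ELISA 24 h later. Activity was fitted bidirectionally against DMSO, with SRB total-protein staining in parallel cultures for cytotoxicity.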

[10] = read-out: Tumor necrosis factor (Homo sapiens) (UniProt P01375); assay: BSK_LPS_TNFa: BioMAP Diversity Plus: LPS Assay for Tumour Necrosis Factor alpha (TNFa) Biomarker Activity (AID 2283085); conditions: primary human HUVEC with PBMC; actives raise or lower the signal;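 on AC50: TNFa protein level quantified by ELISA in the co-culture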
Procedure, shortened: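 TNFa was quantified by ELISA in LPS-activated co-cultures of human endothelial cells and PBMC, 24 h post-dosing. Both increases and decreases versus DMSO were fitted.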

[11] = read-out: Vascular cell adhesion molecule 1 (VCAM1), VCAM1 (gene 7412); assay: BSK_LPS_VCAM1: BioMAP Diversity Plus: LPS Assay for Vascular cell adhesion molecule 1 (VCAM1) Biomarker Activity (AID 2283086); conditions: primary human HUVEC with PBMC; actives raise or lower the signal
Procedure, shortened: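 VCAM-1 quantified by ELISA in an LPS-activated co-culture of human endothelial cells and peripheral blood mononuclear cells, read 24 h post-treatment. Fitted in both directions versus DMSO; parallel SRB staining flags overt cytotoxicity.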

[12] = read-out: CD40, CD40 (gene 958); assay: BSK_SAg_CD40: BioMAP Diversity Plus: SAg Assay for CD40 Biomarker Activity (AID 2283088); conditions: primary human HUVEC with PBMC; actives raise or lower the signal
Procedure, shortened: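 HUVEC plus PBMC co-culture, superantigen-activated, with CD40 read by ELISA 24 h after dosing. Curves fitted in both directions against DMSO. Overt cytotoxicity checked by parallel SRB total-protein staining.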

[13] = BSK_SAg_PBMCCytotoxicity: PBMC Cytotoxicity Assessment in the BioMAP Diversity Plus: SAg Assay (AID 2283093); conditions: primary human HUVEC with PBMC;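 further: PBMC viability measured as Alamar Blue reduction fluorescence at 546/580 nm; fitted both ways against DMSO so a hit may be loss or gain of signal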;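 on AC50: PBMC superantigen activated with SEB plus TSST-1 one hour after compound addition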
Procedure, shortened: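 Alamar Blue reduction (6 h, 546/580 nm) reports PBMC cytotoxicity after 90 h superantigen activation (SEB, TSST-1; 20 ng/mL final each) with 1 h compound pre-treatment. Gain or loss of signal fitted versus DMSO.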

[14] = read-out: Interleukin-8 (IL8), CXCL8 (gene 3576); assay: BSK_SAg_IL8: BioMAP Diversity Plus: SAg Assay for Interleukin-8 (IL8) Biomarker Activity (AID 2283094); conditions: primary human HUVEC with PBMC; actives raise or lower the signal
Procedure, shortened: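 ELISA readout of IL-8 from a superantigen-activated endothelial/PBMC primary human co-culture, taken 24 h post-dosing and fitted in both directions against DMSO; parallel SRB total-protein staining flags overt cytotoxicity.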

[15] = BSK_SAg_SRB: Viability Assessment in the BioMAP Diversity Plus: SAg Assay (AID 2283096); conditions: primary human HUVEC with PBMC;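 further: cells read one day after compound addition; hits may be either gain or loss of signal compared with DMSO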
Procedure, shortened: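 This overt-cytotoxicity endpoint quantifies protein in human endothelial/PBMC co-cultures at 24 h using SRB absorbance (560 nm) after trichloroacetic acid fixation. Values reflect signal change from the DMSO negative control, fitted bidirectionally.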

[16] = BSK_BT_Bcell_Proliferation: Viability Assessment in the BioMAP Diversity Plus: BT Assay for B cell Proliferation (AID 2284227); conditions: primary human B cells with PBMC
Procedure, shortened: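 SRB-based protein staining (0.1% SRB after 10% TCA fixation, 560 nm) quantifies proliferation in human B cells co-cultured with PBMC, 72 h post-dosing, with signal gain scored relative to DMSO negative control.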

[17] = read-out: Interleukin 6 (IL6), IL6 (gene 3569); assay: BSK_BT_xIL6: BioMAP Diversity Plus: BT Assay for Interleukin 6 (IL6) Biomarker Activity (AID 2284228); conditions: primary human B cells with PBMC
Procedure, shortened: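 Human B cell/PBMC co-culture; secreted IL-6 quantified by Luminex xMAP 24 h after chemical dosing, fitted relative to DMSO. Parallel PBMC viability by Alamar Blue after 1 h pretreatment, 20 ng/mL SEB and TSST-1, 90 h incubation.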

[18] = read-out: Interleukin 17A (IL17A), IL17A (gene 3605); assay: BSK_BT_xIL17A: BioMAP Diversity Plus: BT Assay for Interleukin 17A (IL17A) Biomarker Activity (AID 2284229); conditions: primary human B cells with PBMC
Procedure, shortened: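 Co-culture of human B cells and PBMC, dosed for 24 h in 96-well format. Secreted IL-17A measured with Luminex xMAP; gain-direction fitting against DMSO as baseline.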

[19] = read-out: Collagen IV, COL4A1 (gene 1282); assay: BSK_MyoF_CollagenIV: BioMAP Diversity Plus: MyoF Assay for Collagen IV Biomarker Activity (AID 2284247); conditions: primary human lung fibroblasts
Procedure, shortened: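 Collagen IV quantified by ELISA in human lung fibroblast cultures 24 h after chemical treatment, with DMSO as baseline. Parallel SRB staining (0.1% SRB after TCA fixation, 560 nm) flags overt cytotoxicity.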

[20] = read-out: Matrix Metallopeptidase 1 (MMP1), MMP1 (gene 4312); assay: BSK_MyoF_MMP1: BioMAP Diversity Plus: MyoF Assay for Matrix Metallopeptidase 1 (MMP1) Biomarker Activity (AID 2284268); conditions: primary human lung fibroblasts
Procedure, shortened: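 Human lung fibroblast primary cells; MMP1 measured by ELISA 24 h after dosing, fitted in the positive direction relative to DMSO. Parallel SRB staining (0.1%, after 10% TCA fixation, 560 nm) assesses overt cytotoxicity.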

Sequence of E-selectin (Homo sapiens) (P16581 whole entry, looked up): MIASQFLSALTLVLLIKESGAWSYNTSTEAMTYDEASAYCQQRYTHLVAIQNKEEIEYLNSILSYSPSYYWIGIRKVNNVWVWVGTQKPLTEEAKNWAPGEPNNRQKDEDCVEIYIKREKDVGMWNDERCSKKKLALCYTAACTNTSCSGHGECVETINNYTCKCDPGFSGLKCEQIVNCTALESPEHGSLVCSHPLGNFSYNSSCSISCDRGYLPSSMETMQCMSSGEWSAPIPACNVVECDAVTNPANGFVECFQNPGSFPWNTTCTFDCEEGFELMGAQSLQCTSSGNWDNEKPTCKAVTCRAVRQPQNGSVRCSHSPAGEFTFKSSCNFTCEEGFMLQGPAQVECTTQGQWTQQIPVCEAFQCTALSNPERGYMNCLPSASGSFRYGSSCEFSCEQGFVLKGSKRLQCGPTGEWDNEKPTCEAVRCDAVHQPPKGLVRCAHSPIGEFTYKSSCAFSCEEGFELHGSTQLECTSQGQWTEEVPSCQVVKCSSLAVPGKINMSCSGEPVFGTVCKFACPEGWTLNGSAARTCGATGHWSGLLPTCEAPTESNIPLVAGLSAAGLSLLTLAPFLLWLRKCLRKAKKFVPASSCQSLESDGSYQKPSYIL
Sequence of Tumor necrosis factor (Homo sapiens) (P01375 whole entry, looked up): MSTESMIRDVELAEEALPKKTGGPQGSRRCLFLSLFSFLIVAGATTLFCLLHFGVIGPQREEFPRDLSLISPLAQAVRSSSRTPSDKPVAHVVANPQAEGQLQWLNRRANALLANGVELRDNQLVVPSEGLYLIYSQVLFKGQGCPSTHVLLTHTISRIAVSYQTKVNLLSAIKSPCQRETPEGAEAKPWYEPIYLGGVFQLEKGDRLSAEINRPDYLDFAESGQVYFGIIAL

CC1(C)[C@H](C(=O)O[C@H](C#N)c2cccc(Oc3ccccc3)c2)[C@@H]1C=C(Br)Br
outcome [1]: inactive
outcome [2]: inactive
outcome [3]: inactive
outcome [4]: inactive
outcome [5]: inactive
outcome [6]: inactive
outcome [7]: inactive
outcome [8]: inactive
outcome [9]: inactive
outcome [10]: inactive
outcome [11]: inactive
outcome [12]: inactive
outcome [13]: inactive
outcome [14]: inactive
outcome [15]: inactive
AC50 [16]: 20 µM (active)
outcome [16]: inactive
AC50 [17]: 15.2 µM (active)
outcome [17]: inactive
AC50 [18]: 20 µM (active)
outcome [18]: inactive
outcome [19]: inactive
outcome [20]: inactive

CCc1cc(C)cc(CC)c1-c1c(OC(=O)C(C)(C)C)n2n(c1=O)CCOCC2
AC50 [1]: 20 µM (active)
outcome [2]: inactive
outcome [3]: inactive
outcome [4]: inactive
outcome [5]: inactive
outcome [6]: inactive
outcome [7]: inactive
outcome [8]: inactive
outcome [9]: inactive
outcome [10]: inactive
AC50 [11]: 3.97 µM (active)
outcome [12]: inactive
outcome [13]: inactive
outcome [14]: inactive
outcome [15]: inactive
outcome [16]: inactive
outcome [17]: inactive
outcome [18]: inactive
outcome [19]: inactive
outcome [20]: inactive

O=C1C=CC(=O)C=C1
AC50 [1]: 29.9 µM (active) and 12.4 µM (active)
AC50 [2]: 27.7 µM (active) and 16.1 µM (active)
AC50 [3]: 20 µM (active) and 11.6 µM (active)
AC50 [4]: 30.9 µM (active) and 30.6 µM (active)
AC50 [5]: 12.3 µM (active) and 20 µM (active)
AC50 [6]: 26.4 µM (active) and 30.4 µM (active)
outcome [7]: inactive
AC50 [8]: 20 µM (active) and 28.7 µM (active)
outcome [9]: inactive
AC50 [10]: 31.7 µM (active) and 18.7 µM (active)
AC50 [11]: 20 µM (active)
AC50 [12]: 29 µM (active) and 27.7 µM (active)
AC50 [13]: 9.09 µM (active) and 7.38 µM (active)
outcome [14]: inactive
outcome [15]: inactive
AC50 [16]: 17.8 µM (active) and 24.2 µM (active)
AC50 [17]: 11.3 µM (active) and 25.7 µM (active)
AC50 [18]: 13.6 µM (active) and 20 µM (active)
AC50 [19]: 34.4 µM (active)
outcome [19]: inactive
AC50 [20]: 5.76 µM (active)
outcome [20]: inactive

COC(C)(C)CCC[C@H](C)C/C=C/C(C)=C/C(=O)OC(C)C
AC50 [1]: 15.3 µM (active)
outcome [2]: inactive
AC50 [3]: 29 µM (active)
outcome [4]: inactive
AC50 [5]: 20 µM (active)
AC50 [6]: 35.3 µM (active)
AC50 [7]: 29.5 µM (active)
AC50 [8]: 20.5 µM (active)
AC50 [9]: 26.8 µM (active)
AC50 [10]: 32.7 µM (active)
AC50 [11]: 27.4 µM (active)
AC50 [12]: 26.8 µM (active)
AC50 [13]: 29.7 µM (active)
outcome [14]: inactive
AC50 [15]: 33.3 µM (active)
AC50 [16]: 28.8 µM (active)
AC50 [17]: 20 µM (active)
AC50 [18]: 13.4 µM (active)
outcome [19]: inactive
AC50 [20]: 26.9 µM (active)

O=[N+]([O-])c1ccc(Cl)cc1
outcome [1]: inactive
outcome [2]: inactive
outcome [3]: inactive
outcome [4]: inactive
outcome [5]: inactive
outcome [6]: inactive
outcome [7]: inactive
outcome [8]: inactive
outcome [9]: inactive
outcome [10]: inactive
outcome [11]: inactive
outcome [12]: inactive
outcome [13]: inactive
outcome [14]: inactive
outcome [15]: inactive

O=c1c2ccccc2c(=O)c2c1cc(Cl)c1[nH]c3c([nH]c12)c(Cl)cc1c(=O)c2ccccc2c(=O)c13
outcome [1]: inactive
outcome [2]: inactive
outcome [3]: inactive
outcome [4]: inactive
outcome [5]: inactive
outcome [6]: inactive
outcome [7]: inactive
outcome [8]: inactive
outcome [9]: inactive
outcome [10]: inactive
outcome [11]: inactive
outcome [12]: inactive
outcome [13]: inactive
outcome [14]: inactive
outcome [15]: inactive
outcome [16]: inactive
outcome [17]: inactive
outcome [18]: inactive
outcome [19]: inactive
outcome [20]: inactive
